The list is not random: actives were taken first. Their share in the collection is about 4.7%.
Pemphigus Ab inh – blocks pemphigus antibody binding to human desmoglein-3 | DSG3-coupled beads, scFv-anti-DSG3-GFP binding, flow cytometry; hits give low values | P32926 | 310,000 compounds, 0.48% hits | binding (percent of control), % at 10 µM;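 active = binding more than 3 SD below its plate's average and above zero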;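 also: hits lower antibody fragment binding to DSG3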
KLK7 zymogen act – activators of human kallikrein-7 zymogen; P49862; purified proKLK7, EDANS-DABCYL substrate fluorescence; 100% is mature enzyme control, 0% vehicle; activation, % at 7 µM; 370,000 compounds, 0.9% hits;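 active = activation above the mean of all tested compounds plus 3 SD, computed per campaign excluding outliers beyond control limits, cut at about 13% in these data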
Target sequence (P49862 whole entry, looked up): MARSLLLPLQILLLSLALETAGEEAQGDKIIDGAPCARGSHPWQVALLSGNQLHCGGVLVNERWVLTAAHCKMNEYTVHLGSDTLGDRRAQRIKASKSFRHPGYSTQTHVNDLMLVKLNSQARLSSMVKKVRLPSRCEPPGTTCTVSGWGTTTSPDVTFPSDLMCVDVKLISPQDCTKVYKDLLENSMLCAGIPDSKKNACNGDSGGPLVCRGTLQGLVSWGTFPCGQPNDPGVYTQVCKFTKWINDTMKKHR
rCAG RNA binder – binds r(CAG) RNA repeats; r(CAG) RNA repeat, TO-PRO-1 dye displacement fluorescence; inhibition, % at 3 µM; 370,000 compounds, 1.3% hits;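 active = inhibition above the plate cutoff, the mean of all test compounds on that plate plus 3 SD, cut at about 35% in these data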;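 also: higher means more dye released from RNA so lower well fluorescence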
ADAM17 inh – ADAM17 inhibition, QFRET primary screen; AID 720648; 370,000 compounds, 0.83% hits; P78536; inhibition, % at 6.95 µM; recombinant ADAM17, EDANS/DABCYL FRET peptide cleavage;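 active = inhibition above the mean of compounds lying between control limits plus 3 SD, set per campaign, cut at about 8.5% in these data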
ADAM10 inh – inhibitors of human ADAM10; AID 720582; recombinant ADAM10, EDANS/DABCYL FRET peptide cleavage, 3 h; 370,000 compounds, 0.62% hits; inhibition, % at 7 µM; O14672;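 active = inhibition above a per-campaign cutoff equal to the mean of compounds falling between control-based bounds plus 3 SD, cut at about 20% in these data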
MPTP block – permeability transition pore inhibition. isolated mouse mitochondria, Ca2+ swelling absorbance, 30 min. inhibition, % at 10 µM. 360,000 compounds, 1.4% hits;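 active = inhibition of 50% or more, scaled per plate between neutral and stimulator controls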
rCAG binder conf – r(CAG) RNA repeat binding, confirmation; shares compounds with rCAG RNA binder; TO-PRO-1 dye displacement fluorescence; inhibition, % at 3 µM; 4,300 compounds, 70% hits; AID 652065;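 active = inhibition above a per-plate cutoff, the mean inhibition of sample wells plus 3 SD, cut at about 35% in these data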;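 also: loss of TO-PRO-1 fluorescence as compound displaces dye from 1x1 AA loop RNA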
DNA CAG counter – DNA CAG dye complex inhibition counter-screen. 4,300 compounds, 94% hits. inhibition, % at 3 µM. shares compounds with rCAG RNA binder. AID 652068. d(CAG) DNA oligo TO-PRO-1 dye displacement, fluorescence;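 active = inhibition above its plate's cutoff, the mean test-well inhibition plus 3 SD, cut at about 4.8% in these data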;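 also: hits displace the dye from DNA and so lower well fluorescence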
dCAG dye DR – disrupts DNA CAG TO-PRO-1 complex in dose response; IC50, µM; shares compounds with rCAG RNA binder; 250 compounds, 20% hits; DNA CAG/GTC duplex TO-PRO-1 dye displacement fluorescence; in the data active = IC50 below about 10 µM
Each line names hits and unclear results; the compound was inactive in the other large screens (follow-up assays come after a bar, where shown).

Cc1ccc(NC(=O)c2cccc(Oc3ccc([N+](=O)[O-])cc3)c2)c(C(=O)O)c1	rCAG RNA binder 85.1 | rCAG binder conf 74.4 | DNA CAG counter 38.2
CCCSc1nc(C)c(-c2csc(C(C#N)=C3CCCC3)n2)cc1C#N	rCAG RNA binder 43.9 | rCAG binder conf 37.5 | DNA CAG counter 25.2
CCC(C(=O)O)N1C(=O)/C(=C/C(C)=C/c2ccccc2)SC1=S (centres undefined)	rCAG RNA binder 61 | rCAG binder conf 76 | DNA CAG counter 31 | dCAG dye DR inactive
COc1cc(/C=C2/C(=O)NN(c3ccc(Cl)cc3)C2=O)cc(Br)c1O	rCAG RNA binder 46 | rCAG binder conf inactive | DNA CAG counter 8.9
Cc1cccc(-c2cccc3c4c([nH]c23)[C@@H]2C[C@H](N(C)C(=O)Nc3ccccc3)[C@H]([C@H](C)O)C(=O)N2CC4)c1	none (no result: Pemphigus Ab inh, MPTP block)
COc1ccc([C@@H]2CC=C(C(=O)O)[C@H](c3ccc(Cl)cc3)N2S(=O)(=O)c2ccc(Cl)cc2)cc1	rCAG RNA binder 59.1 | rCAG binder conf 74.2 | DNA CAG counter 37.5
Cc1ccc(C(=O)N/C(=C/c2cn(-c3ccccc3)nc2-c2ccccc2)C(=O)O)cc1	rCAG RNA binder 52.2 | rCAG binder conf 44.9 | DNA CAG counter 12.2
CCCNS(=O)(=O)c1ccc2c(c1)n(C)c(=O)n2C	none
N#Cc1c(-c2c(Cl)cccc2Cl)noc1/C=C/Nc1ccc(C(=O)O)cc1	rCAG RNA binder 43.7 | rCAG binder conf 43.5 | DNA CAG counter 10.3
S=C(NCC1COc2ccccc2O1)Nc1ccccc1 (centres undefined)	none
O=C(c1cnc(Cc2c[nH]c3ccccc23)c(I)c1)N1CCCCC1	none (no result: Pemphigus Ab inh)
COc1ccc(-c2nnc(-c3cc4ccccc4oc3=O)o2)cc1	none
CSC1=NSC2=NC(=O)/C(=C\c3ccc(OC(=O)c4ccco4)cc3)C(=N)N12	rCAG RNA binder 38 | rCAG binder conf 43 | DNA CAG counter 13
CN(C)S(=O)(=O)c1cccc(C(=O)Nc2cc3c(cc2C(=O)O)OCCCO3)c1	rCAG RNA binder 38.9 | rCAG binder conf inactive | DNA CAG counter 5.2
Cc1ccc(OCCC(=O)Nc2ccc(F)c(F)c2)cc1	none
COc1ccc(-c2nn(-c3ccccc3)cc2/C=C/C(=O)O)cc1[N+](=O)[O-]	rCAG RNA binder 56 | rCAG binder conf 48 | DNA CAG counter 12
CCOC(=O)[C@H]1[C@H]2COc3ccc(OC)cc3[C@@H]2N2C(=O)CN(Cc3ccc(C)cc3)C(=O)[C@@]12C	none
CCC(C(=O)Nc1ccc(C(=O)O)cc1NC(=O)C(CC)c1ccccc1)c1ccccc1 (centres undefined)	rCAG RNA binder 63 | rCAG binder conf 57 | DNA CAG counter 23
C[C@H](CCC(=O)O)[C@H]1CC[C@H]2[C@@H]3[C@H](O)C[C@@H]4C[C@H](O)CC[C@]4(C)[C@H]3CC[C@]12C	rCAG RNA binder 37 | rCAG binder conf inactive | DNA CAG counter inactive
CC1(OC(=O)CCc2ccccc2)C(=O)C=C2C=C(c3ccc(C#N)cc3)N(Cc3ccco3)C=C2C1=O (centres undefined)	rCAG RNA binder 37 | rCAG binder conf inactive | DNA CAG counter 16
O=Nc1c(-c2c(O)[nH]c3cc(Br)ccc23)[nH]c2ccccc12	rCAG RNA binder 59 (no result: Pemphigus Ab inh) | rCAG binder conf 54 | DNA CAG counter 36
Cc1ccc(S(=O)(=O)N2[C@@H](c3ccc(Cl)cc3)C(C(=O)O)=CC[C@H]2c2ccc(Cl)c(Cl)c2)cc1	rCAG RNA binder 85.7 | rCAG binder conf 85.7 | DNA CAG counter 59.0
CC(=O)Nc1cccc(Oc2nc(NC(C)C)nc3cc(-c4ccccc4)sc23)c1	none (no result: Pemphigus Ab inh)
C#CCOCCOCCOCCNc1nc(N2CCN(C(=O)[C@H](CC(N)=O)n3cc([C@@H](N)C(C)C)nn3)CC2)nc(N2CCN(C(=O)[C@H](CC(N)=O)n3cc([C@@H](N)C(C)C)nn3)CC2)n1	none
CC(C)[C@H](NC(=O)[C@@H](N)Cc1ccccc1)C(=O)N1CCC2CCN(Cc3ccccc3)CC21 (some centres undefined)	none (no result: Pemphigus Ab inh, MPTP block)
O=C(O)CN1C(=O)/C(=C\c2ccccc2OCc2ccc(Cl)cc2)SC1=S	rCAG RNA binder 73.8 | rCAG binder conf 84.2 | DNA CAG counter 47.0
CCc1ccc(N=C2NC(=O)/C(=C/c3ccc(OCC(=O)O)c(OC)c3)S2)cc1	rCAG RNA binder 42 | rCAG binder conf 39 | DNA CAG counter 12
O=C(Nc1ccc(Nc2ccccc2)cc1)c1ccc(Cl)cc1	none
CCN1C(=O)/C(=C\c2ccc(-c3ccc([N+](=O)[O-])cc3OC)o2)SC1=Nc1cccc(C(=O)O)c1	rCAG RNA binder 63 | rCAG binder conf 84 | DNA CAG counter 50
Cc1cc2c(nc1C)CCCN2S(=O)(=O)c1ccc(F)cc1	none (no result: Pemphigus Ab inh, MPTP block)
COc1ccc(Nc2nc(-c3ccc(OC)cc3)cs2)cc1	none
O=C(N/N=C/c1ccc([N+](=O)[O-])o1)c1sc2ccccc2c1Cl	Pemphigus Ab inh 82, rCAG RNA binder 36 | rCAG binder conf 39 | DNA CAG counter 18
CCc1noc(C)c1C(=O)N(C)CC(=O)Nc1ccc(Cl)c(Cl)c1	none
COCCN(CCOC)Cc1c(O)ccc2c1O/C(=C\c1ccc(C)o1)C2=O	rCAG RNA binder 36 | rCAG binder conf inactive | DNA CAG counter inactive
Fc1ccc(-c2n[nH]c(=S)n2N=Cc2ccc(-c3ccccc3)cc2)cc1	rCAG RNA binder 44 (no result: Pemphigus Ab inh, MPTP block) | rCAG binder conf 40 | DNA CAG counter 16
O=C(Nc1ccc(OC(F)(F)F)cc1)Nc1nc2ncccn2c1-c1ccc(C(F)(F)F)cc1	none (no result: Pemphigus Ab inh, MPTP block)
Cc1ccccc1S(=O)(=O)N1[C@@H](c2ccc(F)cc2)C(C(=O)O)=CC[C@H]1c1ccc(Cl)cc1	rCAG RNA binder 57.8 | rCAG binder conf 72.2 | DNA CAG counter 32.8 | dCAG dye DR inactive
O=C(OCC#CCSc1nnc(-c2cccc3ccccc23)o1)c1ccccc1	none (no result: Pemphigus Ab inh, KLK7 zymogen act, rCAG RNA binder, MPTP block)
Cc1ccc(S(=O)(=O)NN2C(=O)/C(=C/c3cccnc3)SC2=S)cc1	none
CC(C)C[C@@H]1COc2cc(F)ccc2S(=O)(=O)N1C	none (no result: Pemphigus Ab inh, MPTP block)
O=C(O)CN1C(=O)/C(=C\c2cccc(OCc3ccc(Cl)cc3)c2)SC1=S	rCAG RNA binder 78.4 | rCAG binder conf 91.2 | DNA CAG counter 64.4
CCOC(=O)Cn1cc(CN2C(C(=O)OC)CN(Cc3ccc(C)cc3)CCS2(=O)=O)nn1 (centres undefined)	none (no result: Pemphigus Ab inh, MPTP block)
NC(=O)[C@@H]1CCCN1C(=O)[C@H]1O[C@@H](n2ccc(N)nc2=O)[C@H](O)[C@@H]1O	none (no result: Pemphigus Ab inh, MPTP block)
